Measured values taken from PubChem BioAssay (NCI).
Compounds without any hit were thinned out: in the full panel of roughly 79,000, 15% have a hit. The source made the active and inactive calls. No stated cut-off is given here; in the data, active means growth inhibition above about 70%; inactive means the rest.

Tests used:
[1] = NCI Yeast Anticancer Drug Screen. Data for the rad50 strain (AID 155);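 further: 0% = growth of vehicle-only cultures of the same strain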; conditions: S. cerevisiae rad50 strain growth inhibition, active compounds read high
How it was run: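 DNA repair mutant yeast, compound exposure, growth read-out; inhibition is taken relative to vehicle.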

[2] = NCI Yeast Anticancer Drug Screen. Data for the mec2-1 strain (AID 157); conditions: S. cerevisiae mec2-1 strain, active compounds read high
How it was run: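 mec2-1 yeast strain, carrying an alteration in DNA damage repair or cell cycle control, was exposed to compounds; growth inhibition was measured relative to vehicle-treated controls.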

[3] = NCI Yeast Anticancer Drug Screen. Data for the sgs1 mgt1 strain (AID 161);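 further: 0% = growth of cultures given vehicle only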; conditions: S. cerevisiae sgs1 mgt1 strain, active compounds read high
How it was run: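 Percent growth inhibition was derived by comparing compound-exposed mutant yeast with vehicle-exposed cultures. The strain carries alterations in DNA damage repair.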

[4] = NCI Yeast Anticancer Drug Screen. Data for the cln2 rad14 strain (AID 165);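 further: 0% = growth equal to vehicle treated cultures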; conditions: S. cerevisiae cln2 rad14 strain, active compounds read high
How it was run: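 Yeast carrying cln2 and rad14 alterations (cell cycle control and DNA damage repair) were exposed to compounds. Growth inhibition was measured against vehicle-treated controls.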

[5] = NCI Yeast Anticancer Drug Screen. Data for the bub3 strain (AID 167); conditions: S. cerevisiae bub3 mutant strain, active compounds read high
How it was run: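 In this screen, a yeast mutant lacking normal mitotic checkpoint function is challenged with compound. Relative growth versus vehicle gives the inhibition value.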

[6] = NCI Yeast Anticancer Drug Screen. Data for the mlh1 rad18 strain (AID 175); conditions: S. cerevisiae mlh1 rad18 strain growth inhibition, active compounds read high
How it was run: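 Growth inhibition of the yeast strain was measured after compound exposure and expressed relative to vehicle-treated controls. The strain carries defined defects in DNA damage repair.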

[7] = at 5.0 µM (retest, dose inferred, filed as 0.5)
[8] = at 50.0 µM (retest, dose inferred, filed as 5.0)

Measured: growth inhibition

COC(=O)CCCCCCCCC[CH2][Hg][Cl]
active: [1]; [7] 99% | [1]; [8] 99% | [1]; at 50.0 µM 95% | [2]; [7] 100% | [2]; [8] 99% | [2]; at 50.0 µM 97.5% | [3]; [7] 99% | [3]; [8] 99% | [3]; at 50.0 µM 98% | [4]; [7] 99% | [4]; [8] 98% | [4]; at 50.0 µM 97.3% | [5]; [7] 99% | [5]; [8] 99% | [5]; at 50.0 µM 98.4% | [6]; [7] 100% | [6]; [8] 99% | [6]; at 50.0 µM 98.4%

CCCCCCCCCCCCCCCCCC(=O)[O][Hg][c]1ccccc1
inactive: [1]; [7] 33% | [2]; [7] 43% | [6]; [7] 34%
active: [1]; [8] 96% | [1]; at 50.0 µM 90.7% | [2]; [8] 98% | [2]; at 50.0 µM 91.5% | [3]; [7] 100% | [3]; [8] 99% | [3]; at 50.0 µM 94% | [4]; [7] 99% | [4]; [8] 100% | [4]; at 50.0 µM 92.3% | [5]; [7] 99% | [5]; [8] 100% | [5]; at 50.0 µM 90% | [6]; [8] 100% | [6]; at 50.0 µM 90.2%

Cc1ccc(N=P(c2ccccc2)(c2ccccc2)c2ccccc2)cc1.[I][Hg][I]
active: [1]; [7] 99% | [1]; [8] 99% | [1]; at 50.0 µM 94.7% | [2]; [7] 100% | [2]; [8] 100% | [2]; at 50.0 µM 99.7% | [3]; [7] 100% | [3]; [8] 99% | [3]; at 50.0 µM 98.9% | [4]; [7] 99% | [4]; [8] 99% | [4]; at 50.0 µM 99% | [5]; [7] 99% | [5]; [8] 98% | [5]; at 50.0 µM 98.3% | [6]; [7] 99% | [6]; [8] 99% | [6]; at 50.0 µM 99.3%

CCC[CH2][Sn]([Cl])([CH2]C)[O][Sn]([Cl])([CH2]C)[CH2]CCC (configuration not stated)
active: [1]; [7] 88% | [1]; [8] 98% | [1]; at 50.0 µM 83.5% | [2]; [7] 96% | [2]; [8] 99% | [2]; at 50.0 µM 88.2% | [3]; [7] 81% | [3]; [8] 97% | [3]; at 50.0 µM 89.6% | [4]; [7] 84% | [4]; [8] 97% | [4]; at 50.0 µM 91.2% | [5]; [7] 84% | [5]; [8] 97% | [5]; at 50.0 µM 89.2% | [6]; [7] 95% | [6]; [8] 98% | [6]; at 50.0 µM 90.2%

CC(=O)OC1CCC2(C)C(CCC3C4=CCC(C5=CC(=O)OC5)C4(C)CCC32)C1 (configuration not stated)
active: [1]; at 50.0 µM 82.8% | [2]; at 50.0 µM 81.8% | [3]; at 50.0 µM 91.3% | [6]; at 50.0 µM 77.8%
inactive: [1]; [7] 3% | [1]; [8] -33% | [2]; [7] -1% | [2]; [8] 14% | [3]; [7] 5% | [3]; [8] 55% | [4]; [7] 12% | [4]; [8] 11% | [4]; at 50.0 µM 65.3% | [5]; [7] 0% | [5]; [8] 4% | [5]; at 50.0 µM 67.5% | [6]; [7] 3% | [6]; [8] -8%

C[CH2][Sn]([Cl])([CH2]C)[O][Sn]([Cl])([CH2]C)[CH2]C
active: [1]; [8] 90% | [1]; at 50.0 µM 85.2% | [2]; [8] 89% | [2]; at 50.0 µM 96.2% | [3]; [8] 94% | [3]; at 50.0 µM 72.2% | [4]; [8] 86% | [4]; at 50.0 µM 95% | [5]; [8] 88% | [5]; at 50.0 µM 96.7% | [6]; [8] 83% | [6]; at 50.0 µM 84.9%
inactive: [1]; [7] 6% | [2]; [7] 4% | [3]; [7] 6% | [4]; [7] -3% | [5]; [7] 6% | [6]; [7] 8%

NC1=C(c2nc(-c3ccccc3)cs2)C(c2ccc(Br)cc2)c2c(c3ccccc3oc2=O)O1 (configuration not stated)
active: [1]; [8] 99% | [2]; [8] 100% | [3]; [8] 99% | [4]; [8] 99% | [5]; [8] 99% | [6]; [8] 99%
inactive: [1]; [7] 5% | [1]; at 50.0 µM 0.8% | [2]; [7] 6% | [2]; at 50.0 µM 29.2% | [3]; [7] 7% | [3]; at 50.0 µM 17.2% | [4]; [7] 3% | [4]; at 50.0 µM 42.4% | [5]; [7] 4% | [5]; at 50.0 µM 28.8% | [6]; [7] 6% | [6]; at 50.0 µM 46.1%

Nc1ccc(Cl)cc1C(=O)c1ccccc1Cl
inactive: [1]; [7] -3% | [2]; [7] -3% | [3]; [7] -2% | [4]; [7] -9% | [5]; [7] -12% | [6]; [7] -1%
active: [1]; [8] 99% | [1]; at 50.0 µM 97.4% | [2]; [8] 99% | [2]; at 50.0 µM 97.2% | [3]; [8] 99% | [3]; at 50.0 µM 97.5% | [4]; [8] 98% | [4]; at 50.0 µM 80.8% | [5]; [8] 99% | [5]; at 50.0 µM 87.5% | [6]; [8] 99% | [6]; at 50.0 µM 96.8%

COC1C(C)OC(OC2CC(C)(O)Cc3cc4c(c(O)c32)C(=O)c2c(O)cc3c(c2C4=O)OC2OC3(C)C(O)C(N(C)C)C2O)C(OC)C1(C)OC (configuration not stated)
inactive: [1]; [7] 69% | [4]; [7] 58%
active: [1]; [8] 96% | [1]; at 50.0 µM 89.5% | [2]; [7] 75% | [2]; [8] 99% | [2]; at 50.0 µM 93% | [3]; [7] 76% | [3]; [8] 97% | [3]; at 50.0 µM 91% | [4]; [8] 91% | [4]; at 50.0 µM 88% | [5]; [7] 77% | [5]; [8] 94% | [5]; at 50.0 µM 91.5% | [6]; [7] 83% | [6]; [8] 98% | [6]; at 50.0 µM 90%
